Screens as filed in PubChem.
Sa RN4220 lethal: growth inhibition of S. aureus RN4220, primary screen, OD600; 16 h; inhibition, % (concentration not given with the values); actives 0.33% (n = 330,000); in the data active = inhibition above about 85%;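 also: plate controls were untreated cells for no effect and reference antibiotic for full effect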
SSB-PriA inh: inhibitors of Klebsiella pneumoniae PriA binding to SSB C-terminal tail, primary screen, biochemical, AlphaScreen. PriA–SSB C-terminal tail interaction (Klebsiella pneumoniae). AlphaScreen SSBct-PriA binding, biotinylated peptide. inhibition, % at 33 µM. actives 0.6% (n = 430,000). AID 1272365, 2023; in the data active = inhibition mostly above about 37%, no sharp cut-off; inactive = mostly below about 20%;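 also: plate controls were negative control peptide for no effect and reference peptide for full effect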
Sa ugtP lethal: growth inhibition of ugtP-null S. aureus, primary screen, RN4220 ugtP deletion, OD600. growth inhibition, % (no concentration beside the values). AID 1259309, 2017. 16 h. actives 0.54% (n = 330,000); in the data active = growth inhibition above about 68%;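 also: plate controls were untreated wells for no effect and antibiotic for full effect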
An asterisk follows results filed as active. This is a sample that favours compounds with a hit; in the whole collection about 1% have one here.

For COc1ccccc1NC(=S)NN=C1CC(C)(C)Oc2ccc(O)cc21 the results were Sa RN4220 lethal 17.5, SSB-PriA inh 25.4 and Sa ugtP lethal 7.2.
Screening COc1cc(OC)c2c(-c3ccccc3)cc(=O)oc2c1C(CCN1CCCCC1)c1ccc(N(C)C)cc1 (stereo not drawn) returned Sa RN4220 lethal -5.5, SSB-PriA inh 74.3* and Sa ugtP lethal -6.4.
O=C(COc1ccc(Cl)cc1)Nc1nnc(-c2ccc3c(c2)CCCC3)o1 was read as Sa RN4220 lethal 99.6*, SSB-PriA inh -10.0 and Sa ugtP lethal 95.9*.
COc1ccccc1-c1c(-c2ccc(OCC(=O)NN)cc2O)n[nH]c1C(F)(F)F was read as Sa RN4220 lethal 6.7, SSB-PriA inh 6.6 and Sa ugtP lethal -6.2.
`O=C(/C=C(\O)c1ccc(Cl)cc1)C(=O)NNC(=O)C(O)(c1ccccc1)c1ccccc1` gave Sa RN4220 lethal -6.1 and Sa ugtP lethal 92.0*.
For Cn1nc(CNC(=O)COc2ccccc2F)cc1-c1ccccn1 the results were SSB-PriA inh -8.0.
Screening Clc1nccnc1NN=Cc1ccc(Br)cc1 returned Sa RN4220 lethal -2.0, SSB-PriA inh 0.2 and Sa ugtP lethal 0.1.
CCOc1ccc(NC(=O)CSc2n[nH]c(N)n2)cc1 was read as SSB-PriA inh -17.0.
Screening Cc1nn(CC(=O)Oc2ccc(Cl)cc2)c(C)c1Cl returned SSB-PriA inh -5.0.
CCOc1ccccc1NC(=O)CSc1ccc(-c2ccccn2)nn1 was read as SSB-PriA inh 115.5*.
`COc1ccc(N=Nc2cc(C)ccc2O)cc1` gave Sa RN4220 lethal -0.9, SSB-PriA inh 76.7* and Sa ugtP lethal 11.2.
CCn1nc(C)cc1C(=O)Nc1ccc2ncsc2c1 was read as SSB-PriA inh -2.0.
`NC(=O)c1ccc(NC(=O)C(=O)N2CCC3(CC2)OCCN3S(=O)(=O)c2cccs2)cc1` gave SSB-PriA inh -12.0.
Cc1ccc(COc2ccc(-c3cc(C(=O)N/N=C\c4c(C)[nH]c5ccccc45)[nH]n3)cc2)cc1 was read as SSB-PriA inh 23.0.
`Cc1ccc(C)c(CC(=O)Nc2nnc(-c3ccccc3)o2)c1` gave SSB-PriA inh 25.0.
For COc1ccc(C(=O)COC(=O)C2CC3CCCC(C2)C3=O)cc1Br (stereo not drawn) the results were Sa RN4220 lethal 0.5, SSB-PriA inh -4.5 and Sa ugtP lethal 5.1.
For O=C(NCc1ccsc1)C(=O)NCc1ccccc1Cl the results were SSB-PriA inh -3.0.
Screening Cc1ccccc1-c1nc(CN2N=C(c3ccccc3)c3ccccc3S2(=O)=O)c(C)o1 returned SSB-PriA inh 0.0.
`O=C(c1ccc(Oc2ncccn2)cc1)N1CCN(c2cc(-n3cccc3)ncn2)CC1` gave SSB-PriA inh -9.0.
`O=C(c1ccsc1)N(Cc1ccoc1)Cc1cccs1` gave SSB-PriA inh 6.0.
`CCOc1ccc(NC(=O)CN(C)C(=O)c2ccc(OCc3ccccc3)c(OC)c2)cc1OCC` gave Sa RN4220 lethal -1.0, SSB-PriA inh 42.4* and Sa ugtP lethal 2.4.
For COc1ccc(CNC(=O)COC(=O)c2cccn2C)cc1 the results were Sa RN4220 lethal -2.2, SSB-PriA inh 1.4 and Sa ugtP lethal -4.8.
COc1ccc(-n2c(N)c(C(=O)NCc3ccco3)sc2=S)c(OC)c1 was read as SSB-PriA inh 20.0.
`CC(C)(C)c1ccc(S(=O)(=O)Nc2ccc(O)c(Br)c2)cc1` gave SSB-PriA inh -7.0.
For Cc1nnc(SCC2=C(C(=O)O)N3C(=O)C(NC(=O)C(C)n4nc(C(F)(F)F)cc4C)C3SC2)s1 (stereo not drawn) the results were Sa RN4220 lethal 99.8*, SSB-PriA inh -2.8 and Sa ugtP lethal 100.5*.
Screening CSC1CC2CCC(C1)N2C(=O)c1ccc(NC(C)=O)cc1 (stereo not drawn) returned SSB-PriA inh -14.0.
Screening O=C(NCc1ccc(Cl)cc1)N1CC(N2C(=O)CCC2=O)C1 returned SSB-PriA inh -13.0.
Screening O=C(NCC(c1ccsc1)N1CCc2ccccc2C1)c1cccc2ccccc12 (stereo not drawn) returned SSB-PriA inh -7.0.
Cc1ccc(S(=O)(=O)N(C)c2ccc(C(=O)NCc3cccnc3)cc2)cc1 was read as Sa RN4220 lethal 1.4, SSB-PriA inh 39.2* and Sa ugtP lethal 1.7.
For CN1c2ccccc2C(C)(C)C12C=Nc1c(cc(N3CCOCC3)c3ccccc13)O2 (stereo not drawn) the results were SSB-PriA inh -2.1.
`O=C(O)CSc1c(-c2ccccc2)[nH]c2ccccc12` gave Sa RN4220 lethal 5.3, SSB-PriA inh 15.9 and Sa ugtP lethal -9.7.
Screening Cc1cc(C)cc(NC(=O)CS(=O)(=O)c2cn(CC(=O)N3CCCC3)c3ccccc23)c1 returned SSB-PriA inh 50.0*.
Screening Cc1cc(NC(=O)Cc2ccc(F)cc2)n(C(C)C)n1 returned SSB-PriA inh -11.0.
For O=C(NCc1nccc(N2CCOCC2)n1)c1cccc(Cl)c1 the results were SSB-PriA inh -6.0.
O=C(Nc1nc(-c2ccccn2)cs1)c1ccccn1 was read as SSB-PriA inh 162.5*.
Screening Cc1cc(C)cc(C(=O)N2CCC3(CC2)NCCc2[nH]cnc23)c1 returned Sa RN4220 lethal 5.7, SSB-PriA inh 93.7* and Sa ugtP lethal 1.1.
Nc1nc(NCc2ccco2)nc(N2CCCCCC2)c1[N+](=O)[O-] was read as Sa RN4220 lethal 95.0*, SSB-PriA inh 19.6 and Sa ugtP lethal 98.5*.
`CCOc1ccc(S(=O)(=O)NCCc2ccc3c(c2)CCCN3C)cc1` gave SSB-PriA inh 31.0.
CCC(=NNC(=O)c1ccccc1O)c1c(C)[nH]n(-c2ccccc2)c1=O was read as Sa RN4220 lethal 92.5*, SSB-PriA inh -1.5 and Sa ugtP lethal 97.9*.
`CC(=O)Nc1ccc(NC(=S)NC(=O)C2CCCC2)cc1` gave Sa RN4220 lethal 0.0, SSB-PriA inh -10.0 and Sa ugtP lethal 32.0.
For Cc1cc(C)c(C)c(S(=O)(=O)NC(Cc2ccccc2)C(=O)O)c1C (stereo not drawn) the results were SSB-PriA inh -10.0.
For COc1ccc(CCNC(=O)CSc2cccc3cccnc23)cc1OC the results were Sa RN4220 lethal 1.9, SSB-PriA inh 18.7 and Sa ugtP lethal -2.6.
`Cc1c(C(=N)C(C#N)C#N)c(=N)oc2c1ccc1ccccc12` gave SSB-PriA inh 70.0*.
Screening Cc1[nH]cnc1C(=O)NN=Cc1ccc([N+](=O)[O-])s1 returned Sa RN4220 lethal 100.5*, SSB-PriA inh -9.1 and Sa ugtP lethal 100.5*.
For Oc1ccccc1-c1cc(C(F)(F)C(F)F)nc(-c2ccccc2)n1 the results were Sa RN4220 lethal 2.0, SSB-PriA inh -15.0 and Sa ugtP lethal 16.0.
S=C(Nc1ccccn1)c1ccccn1 was read as Sa RN4220 lethal -7.9, SSB-PriA inh 80.6* and Sa ugtP lethal 0.0.
For COc1ccccc1OC(=O)CCN1c2ccccc2Sc2ccccc21 the results were Sa RN4220 lethal -4.4, SSB-PriA inh -23.0 and Sa ugtP lethal 1.4.
`CC(C)C(=O)NC(c1cccs1)c1cc([N+](=O)[O-])c2cccnc2c1O` (stereo not drawn) gave Sa RN4220 lethal 67.9, SSB-PriA inh 51.0 and Sa ugtP lethal 76.2.
O=C(Nc1nc2ccccc2s1)c1ccc(N2CCCCC2)c([N+](=O)[O-])c1 was read as Sa RN4220 lethal 0.4, SSB-PriA inh 39.1* and Sa ugtP lethal -15.3.
Screening CCCCCC(=O)N=C1SC2CS(=O)(=O)CC2N1c1ccc(Br)c(C)c1 (stereo not drawn) returned SSB-PriA inh 5.0.
